Experimental findings from PubChem BioAssay AID504692 (The Scripps Research Institute Molecular Screening Center, 2011) are described below.

Out of some 340,000 compounds screened, about 2,000 (0.59%) were called active. The full list was thinned out, with actives kept by preference. A number with no mark means an inactive call. Rule as the data show it: active = activation mostly above about 9.5% (no sharp cut-off); inactive = mostly below about 7.6%.

Sequence of 5-hydroxytryptamine receptor 5A (Homo sapiens) (P47898 whole entry, looked up): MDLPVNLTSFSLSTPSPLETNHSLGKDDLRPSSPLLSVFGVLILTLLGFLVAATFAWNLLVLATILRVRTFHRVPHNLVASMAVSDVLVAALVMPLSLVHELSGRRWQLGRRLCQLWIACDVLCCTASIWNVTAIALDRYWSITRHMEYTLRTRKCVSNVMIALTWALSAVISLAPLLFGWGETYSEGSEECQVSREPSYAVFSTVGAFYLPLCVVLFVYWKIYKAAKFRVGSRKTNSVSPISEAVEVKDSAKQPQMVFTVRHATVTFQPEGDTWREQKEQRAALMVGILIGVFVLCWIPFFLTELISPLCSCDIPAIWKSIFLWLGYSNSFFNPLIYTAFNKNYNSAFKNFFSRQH

The test has as its target 5-hydroxytryptamine receptor 5A (Homo sapiens) (UniProt P47898). As to the kind of experiment: activation of human 5-HT5A receptor – cell-based, luminescence, full-deck HTS, counter-screen for OPRM1-OPRD1 heterodimer agonist project, primary screen (AID 504692).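 Also: 0% = cells with vehicle only and 100% = reference agonist.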 The note with it: HTR5A agonist assay, at 9.3 µM, stronger effect = higher value. (A counterscreen serves to expose hits that act by an unwanted route or on another target.)
Consider `CCCN1C(=O)C(NS(=O)(=O)c2ccc(N)cc2)(C(F)(F)F)C(C(=O)OC)=C1C` (stereo not given), for which the activation was -4.18%.

As to `Cc1ccc(CN2CCN(Cc3cn(C)nc3-c3ccccc3)CC2CCO)o1` (stereo not given), the activation is -1.42%.

With `COc1ccc(Nc2cc(=O)oc3ccccc23)cc1`, the activation is 2.95%.

With `CCc1nn(CCCC(=O)Nc2ccc(C)cc2C)c(=O)c2cc3occc3n12`, the activation was 0.19%.

As to `CSc1nc2sc3c(c2c(=O)[nH]1)CCc1ccccc1-3`, the activation was 12.1% (active).

For `CC(=O)c1c(C)[nH]c(C(=O)OCC(=O)Nc2c(C)n(C)n(-c3ccccc3)c2=O)c1C`, the activation was 1.57%.

Turning to `CCn1c(SCC(=O)N/N=C/c2ccncc2)nc2ccccc21`, the activation is 0.02%.

With `COC(=O)c1c(CCl)noc1C(=O)NC(C)C`, the activation was 2.61%.

Regarding `CC1C(C)N(C(=O)CCl)c2ccccc2N1C(=O)CCl` (stereo not given), the activation is 8.76% (active).

Take `COc1ccccc1C(=O)Nc1cccc(C(=O)N2CCOCC2)c1`: the activation was 3.58%.

Take `COc1cc(OC)cc(C(=O)Nc2ccc(-c3nc4ccccc4o3)c(O)c2)c1`: the activation was 13.9% (active).

As to `COc1cccc(-n2c(SCC(=O)c3c[nH]c4ccccc34)nc3ccccc3c2=O)c1`, the activation was -2.91%.

On to `COc1ccc(CNc2nccs2)cc1`, for which the activation was -2.48%.

In the case of `COc1ccc(N(C(=O)c2cccnc2)S(=O)(=O)c2ccc(OC)c(OC)c2)cc1`, the activation was 6.11%.

On to `O=C(CSc1nncn1-c1cccnc1)N1CCOCC1`, for which the activation was 1.54%.

With `Cc1nn(Cc2ccc(Cl)cc2)c(Cl)c1/C=N/NC(=O)c1cccnc1`, the activation was 4.12%.

Turning to `COc1ccc(-c2cc(=O)oc3cc(OCC(=O)N[C@@H](Cc4c[nH]c5ccccc45)C(=O)O)ccc23)cc1`, the activation was -4.61%.

As for `CCOc1cc(N2CCOCC2)c(OCC)cc1NC(=O)C1=NN(c2cccc(C)c2)C(=O)CC1`, the activation was 11.3%.

Turning to `Cc1cccc(C)c1OC(=O)CSc1nnc(-c2ccccc2)o1`, the activation is 11% (active).

For `CN(Cc1ccccc1)C(=O)c1cccc(C(=O)N(C)Cc2ccccc2)c1`, the activation was -0.63%.

Take `COc1ccccc1C(=O)NCCC(=O)NC(C)CCc1ccccc1` (stereo not given): the activation is 5.98%.

With `CC(=O)NCCC(=O)Nc1cc(S(=O)(=O)N2CCOCC2)ccc1N1CCOCC1`, the activation was -0.71%.

In the case of `O=C(c1cccc([N+](=O)[O-])c1)N1CCN(Cc2ccccc2)CC1`, the activation was 5.31%.

As to `CCn1c(SCC(=O)Nc2ccc3c(c2)OCCO3)nnc1-c1ccncc1`, the activation was 3.29%.

On to `COc1ccc(S(=O)(=O)Nc2cc(C)on2)cc1NC(C)=O`, for which the activation is 1.04%.

Turning to `Cc1cccc(C)c1NC(=O)Nc1ccccc1-n1ccnc1`, the activation was 2.52%.

Regarding `Cc1ccc(CNC(=O)C2CCCN2C(=O)NCc2ccccc2)cc1` (stereo not given), the activation is -0.36%.

In the case of `CN(C)/C=C/C(=O)c1cnc2sccn2c1=O`, the activation was 0.28%.

`CC1CCN(S(=O)(=O)c2ccc3c(c2)n(C)c(=O)n3C)CC1`: the activation was 4.68%.

Consider `CCCn1c(SCC(=O)Nc2c(C)cccc2C)nnc1C(C)C`, for which the activation is -3.62%.

Take `CCN(CC(=O)Nc1ccc(S(=O)(=O)N2CCCC2)cc1)CC(=O)Nc1cccc(OC)c1`: the activation was -2.62%.

Take `Cc1cc(C)c(C)c(S(=O)(=O)Nc2cccnc2)c1C`: the activation is 13.8% (active).

As for `Cc1cccc2sc(N(CCCN(C)C)C(=O)CCS(=O)(=O)c3ccccc3)nc12`, the activation is 23.6% (active).

As for `CCOC(=O)C1=C(O)/C(=C/c2ccc(OCC(=O)Nc3ccc(C)cc3)cc2)N=C1C`, the activation is 23.3% (active).

On to `COC(=O)c1c(NC(=O)C2CC(C)=C(C)CC2C(=O)O)sc2c1CCCCC2` (stereo not given), for which the activation was 5.77%.

Regarding `CC(C)CNC(=O)c1cc(-c2ccc(Br)cc2)on1`, the activation is 5.27%.

With `CC(C)(C)OC(=O)CNC(=O)c1[nH]cnc1C(=O)N[C@@H](Cc1ccccc1)C(=O)OCc1ccccc1`, the activation is 9.43%.

For `COc1ccc2c(CC(=O)OCC(=O)Nc3ccccc3[N+](=O)[O-])coc2c1`, the activation was -1.41%.

For the compound `Cc1csc2nc(COC(=O)c3cccc(N(C)C)c3)cc(=O)n12`, the activation was -1.39%.

`CCc1ccc(NC(=O)CN2C(=O)CSC2=O)cc1`: the activation was 13.7% (active).

Regarding `CC(C)(C)NS(=O)(=O)CC12CCC(CC1=O)C2(C)C` (stereo not given), the activation was 3.18%.

`COc1ccc(NC(=O)COC(=O)c2ccc(NS(=O)(=O)/C=C/c3ccccc3)cc2)cc1`: the activation was -1.75%.

With `COc1cccc(C(=O)NNS(=O)(=O)c2ccc(F)cc2)c1`, the activation is -2.33%.

Regarding `CCOC(=O)C1C(c2ccc(O)cc2)NC(=O)NC1(O)C(F)(F)F` (stereo not given), the activation is 3.08%.

Consider `CCOC(=O)N1CCC(Nc2c(NCCCN3CCN(c4ccc(OC)cc4)CC3)c(=O)c2=O)CC1`, for which the activation was -0.13%.

On to `CC(=O)Nc1ccc(N2C(=O)C3C4CC(=O)C(c5ccccc54)C3C2=O)cc1` (stereo not given), for which the activation is -1.72%.

Consider `CC(=O)COc1ccc2c(-c3ccccc3)cc(=O)oc2c1`, for which the activation is 15.1% (active).

As to `CCOC(=O)c1ccccc1NS(=O)(=O)c1c(C)nc2sccn2c1=O`, the activation is -1.95%.

As for `O=C(NCc1cc(F)cc(C(F)(F)F)c1)C1CCC(=O)N(C2CCCC2)C1` (stereo not given), the activation is 2.09%.

For `CN(CCc1ccccc1)c1ccc([N+](=O)[O-])cn1`, the activation was 2.92%.

`CCN(CC)CCNS(=O)(=O)c1ccc(/C=C/C(=O)O)cc1`: the activation is 6.16%.

For `COc1ccc(C)cc1S(=O)(=O)NCCc1ccccc1`, the activation is 1.84%.

Regarding `COc1ccc(/C=C(\NC(=O)c2ccc(OCC(C)C)cc2)C(=O)OCc2ccco2)cc1`, the activation was -0.73%.

For the compound `O=C(NNS(=O)(=O)c1ccc([N+](=O)[O-])cc1)C1CCCCC1`, the activation was -4.2%.

`CC[C@]12c3[nH]c4cc(CCC(=O)N(C)C)ccc4c3CCN1C(=O)[C@@H](CC(=O)NCCCN(C)C)C[C@@H]2C(=O)N1CCN(C(=O)c2ccco2)CC1`: the activation was 4.2% (active).

As for `COCCCNC(=O)CN1CCN(Cc2ccccc2Cl)C1=O`, the activation was 2.41%.

As to `Cc1ccc(-n2c(=O)cc(N3CCN(Cc4ccccc4)CC3)[nH]c2=O)cc1`, the activation is 7.71%.

Consider `CC(C)(C)NC(=O)COC(=O)c1cc(Cl)ccc1[N+](=O)[O-]`, for which the activation was 7.24%.

Regarding `O=C(CCc1c[nH]c2ccccc12)NCCOc1ccccc1`, the activation is 0.78%.

As for `Cc1ccc(C(=O)Nc2nc3ccc(Cl)cc3s2)o1`, the activation is 5.48%.

Turning to `Cc1c(-c2ccccc2)n[nH]c1C(=O)N=Nc1c(O)[nH]c2ccccc12`, the activation is 12.7% (active).

On to `COc1cccc(OC)c1C(=O)N1CCN(Cc2cccnc2)CC1`, for which the activation is 3.95%.

In the case of `O=C(COc1ccc(S(=O)(=O)Nc2cccc(C(F)(F)F)c2)cc1)N1CCOCC1`, the activation was 1.4%.

`CC(=O)Nc1ccc(C(=O)Nc2cccc(S(=O)(=O)NC3=NCCC3)c2)cc1`: the activation is 1.89%.

`N#CCCN(C(=O)COC(=O)c1ccc2c(c1)OCCO2)c1ccccc1`: the activation is 5.45%.

As for `Cc1onc(C(=O)Nc2ccc3c(c2)OCO3)c1[N+](=O)[O-]`, the activation was 14.2% (active).

As for `CCN1CCN(C(=O)C2CCN(S(=O)(=O)c3cc(Cl)ccc3Cl)CC2)CC1`, the activation was 1.91%.

For `CCSc1nc(-c2ccc(OC)cc2)cc(-c2ccc(OC)cc2)c1C#N`, the activation was 0.07%.

As for `Cc1ccc(NS(=O)(=O)c2cccs2)cc1S(=O)(=O)N1CCCCCC1`, the activation is 0.15%.

In the case of `O=S(=O)(Nc1ccccc1)c1ccc(NS(=O)(=O)c2cccs2)cc1`, the activation was 9.34% (active).

With `N#Cc1c(C(F)(F)F)cc(-c2ccc(Cl)cc2)nc1SCC(=O)O`, the activation is -1.06%.

Regarding `COc1ccc(C(=O)O/N=C(\N)Cc2ccc(Cl)cc2Cl)cc1OC`, the activation is 27.1% (active).

Consider `C/C(=N\NC(=S)NC1CCCCC1)c1ccc(C)o1`, for which the activation was 6.64%.

Consider `O=C(OCC(=O)N1CCCCCC1)c1cnc(Cl)c(Cl)c1`, for which the activation was -5.36%.

On to `Cc1ccc(-n2c(SCC(=O)NCCC3=CCCCC3)nc3n[nH]c(C)c3c2=N)cc1Cl`, for which the activation was 12.6% (active).

Take `OCCC1CN(Cc2cccn2-c2nccs2)CCN1CCc1ccccc1` (stereo not given): the activation is 0.07%.

For `COc1cccc(OCC(=O)Nc2ccccc2C(N)=O)c1`, the activation was 18.3% (active).

On to `Cc1cc(C(=O)OC(C)C(=O)Nc2cccc(S(=O)(=O)N3CCOCC3)c2)c(C)o1` (stereo not given), for which the activation is 1.13%.

For the compound `Cc1cc(C)c(C)c(S(=O)(=O)Nc2ccc(O)cc2)c1C`, the activation is 3.2%.

With `O=C(/C=C/c1cccc(C(F)(F)F)c1)N1CCN(c2ccccn2)CC1`, the activation is 10.6% (active).

Consider `COc1ccc(CN2CCCCC2C)cc1OC` (stereo not given), for which the activation was -0.45%.

`COc1ccc(-c2cc(=O)oc3cc(OCC(=O)N(C)C4CCS(=O)(=O)C4)ccc23)cc1` (stereo not given): the activation was 3.71%.

Consider `COc1ccc(N(CC(=O)NC2CCCC2)C(=O)CS(=O)CC(=O)Nc2ccc3c(c2)OCO3)cc1` (stereo not given), for which the activation was 1.5%.

Turning to `O=C(Nc1nc(-c2ccco2)c(-c2ccco2)s1)c1ccco1`, the activation was 5.45%.

On to `CCCCCOC(=O)c1ccc(N2C(=O)C3C4C=CC(C4)C3C2=O)cc1` (stereo not given), for which the activation is -1.59%.

With `Cc1cc(C)cc(C(=O)N(CCc2ccccc2)C2=CC3CCC(C2)N3C)c1` (stereo not given), the activation is 7.8%.

As for `CN(CC(=O)Nc1ccccc1Cl)C(=O)COc1cccc2c1OC(C)(C)C2`, the activation was 2.73%.

Regarding `Cc1ccn2c(c1)nc(=O)c1cc(S(=O)(=O)N3CCC(C)CC3)ccc12`, the activation was 0.6%.

`CCOc1ccc(C(=O)Nc2ccc(S(=O)(=O)Nc3cc(C)on3)cc2)cc1`: the activation was 5.44%.

As to `O=C(CC1NCCNC1=O)Nc1ccc(Oc2ccccc2)cc1` (stereo not given), the activation was 1.17%.
